Bioassay records from PubChem BioAssay.
TDP1 cell noCPT: qHTS for Inhibitors of human tyrosyl-DNA phosphodiesterase 1 (TDP1): qHTS in cells in absence of CPT. DT40 Tdp1-/- hTDP1 cells, no CPT, ATP luminescence, 48 h. Potency, µM (top dose mostly 46.2 µM), for the others: at the highest dose activity change, negative = growth inhibition, hits mostly inhibitors. actives 15% (n = 420,000); further: on the % scale 0 is the no-effect control and ±100 the full control effect; nearly all actives have a fitted effect of over 55% in size
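No-CPT arm: Tdp1-/-;hTDP1 DT40 cells (400/well) plus compounds, incubated ≥48 hr at 37 °C. Readout CellTiter-Glo luminescence.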
TGFb inhibitor: blocks TGF-b signaling; Potency, µM (titrated, usually from 46.1 µM), inactives show top-dose activity, negative = inhibition, hits mostly inhibitors; actives 1.2% (n = 410,000); HepG2 CAGA-GFP TGF-b/SMAD3 reporter, GFP fluorescence, 18 h; TGF-beta stimulated, 500 pg/mL final; further: on the % scale 0 is the no-effect control and ±100 the full control effect; nearly all actives have a fitted effect of over 65% in size
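Smad-responsive CAGA-GFP expression was quantified in HEPG2 cells exposed to compounds and 500 pg/mL final TGF-beta for 18 h at 37 degrees C; unstimulated wells defined full inhibition.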
HT1080 IDH1KD tx: toxicity to HT-1080 IDH1 knockdown cells (counter line); HT-1080 IDH1 knockdown viability, ATP luminescence, 48 h; Potency, µM (highest dose often 46.1 µM), for the others: top-dose activity, negative = toxicity, actives largely listed as cytotoxic; actives 2% (n = 360,000); AID 686971;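 further: 0% = DMSO wells and -100% = cell-free medium wells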
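Knockdown cells (IDH1KD HT-1080) received compounds 2 h after plating at 750 cells/well and were kept 48 h at 37 °C in 5% FBS RPMI. A CellTiter-Glo luminescence read gave % activity for curve fitting.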
HT1080-NT tox: kills 2HG-producing HT-1080-NT fibrosarcoma cells. HT-1080-NT fibrosarcoma viability, CellTiter-Glo ATP luminescence, 48 h. Potency, µM (series often up to 46.1 µM), without a hit: at the highest dose activity, negative = less viability, most hits filed as cytotoxic. actives 1.6% (n = 360,000);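 further: NT is the 2HG producing partner of a matched IDH1 knockdown line; 0% = DMSO-treated cells and -100% = media-only wells without cells; nearly all actives have a fitted effect of over 55% in size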
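HT-1080-NT fibrosarcoma cells (2HG-overproducing), 750 cells/well in RPMI with 5% FBS, dosed after 2 h and incubated 48 h at 37C. CellTiter-Glo luminescence normalized to DMSO and no-cell wells; concentration-response curves fitted and classed.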
TDP1 cell CPT: DT40-hTDP1 cell growth loss with CPT | chicken DT40 Tdp1-/-;hTDP1 cells + 20 nM CPT, ATP luminescence, 48 h | Potency, µM (doses to about 46.2 µM), for the others: at the highest dose activity change, negative = growth inhibition, usual class: inhibitors | actives 12% (n = 420,000) | AID 686979; further: on the % scale 0 is the no-effect control and ±100 the full control effect; nearly all actives have a fitted effect of over 55% in size
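Chicken DT40 Tdp1-/- cells complemented with human TDP1, 400 cells/well, exposed to compounds plus 20 nM camptothecin for at least 48 h at 37 C; viability read as ATP content by CellTiter-Glo luminescence.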
HepG2 tox-1: kills HepG2 cells in TGF-b inhibitor counter-screen; Potency, µM (titrated, usually from 46.1 µM), inactives show at the highest dose activity change, negative = cytotoxicity, usual class: cytotoxic; HepG2 CAGA-GFP viability, ATP luminescence, 18 h; AID 588856; actives 0.76% (n = 410,000)
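CellTiter-Glo luminescence gave cytotoxicity after 18 hours at 37 degrees C. The cells were HepG2 CAGA-GFP in 1% FBS DMEM, stimulated with 500 pg/mL TGF-beta after compound addition. %Activity was normalised to no-cell wells (complete cell-killing) and DMSO (no toxicity), and curves were fitted and classified.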
TGFb confirm: TGF-b pathway inhibition, cherry-pick retest; HepG2 CAGA-GFP TGF-b reporter, GFP fluorescence, 18 h; cells stimulated with TGF-beta, 500 pg/mL; actives 63% (n = 1,600); shares compounds with TGFb inhibitor; Potency, µM (doses to about 46.1 µM), without a hit: at the highest dose activity, negative = inhibition, most hits filed as inhibitors; further: on the % scale 0 is the no-effect control and ±100 the full control effect; nearly all actives have a fitted effect of over 65% in size
HepG2 tox-2: counter-screen for TGF-b inhibitors: cytotoxicity in HepG2 cells; shares compounds with TGFb inhibitor; actives 27% (n = 1,600); Potency, µM (highest dose often 46.1 µM), for the others: top-dose activity, negative = cytotoxicity, hits mostly inhibitors; AID 720535; HepG2 CAGA-GFP viability, ATP luminescence, 18 h; cells stimulated with TGF-beta, 500 pg/mL; further: on the % scale 0 is the no-effect control and ±100 the full control effect; nearly all actives have a fitted effect of over 70% in size
TGFb CCL64 inh: TGF-b inhibition, CCL64 orthogonal assay. shares compounds with TGFb inhibitor. CCL64 CAGA-GFP reporter, TGF-b stimulated, GFP fluorescence, 18 h. Potency, µM (titrated, usually from 46.1 µM), for inactives: at the top dose activity, negative = inhibition, actives largely listed as inhibitors. actives 41% (n = 1,600). AID 720536; further: nearly all actives have a fitted effect of over 65% in size
TGFb COP inh: TGF-b inhibition validated with COP promoter. shares compounds with TGFb inhibitor. HepG2 COP-GFP TGF-b reporter, GFP fluorescence, 18 h; cells stimulated by added recombinant TGF-beta. Potency, µM (series often up to 46.1 µM), for the others: top-dose activity, negative = inhibition, actives largely listed as inhibitors. actives 3% (n = 1,600). AID 720537; further: nearly all actives have a fitted effect of over 70% in size
* hit, by the source's call; ? = inconclusive; · = not tested or not shown. An excerpt weighted towards active compounds, which were near 17% of everything screened. The call rests on the fitted dose curve; in most records, active means well fitted curve in the direction sought with a large enough effect; inconclusive means small, poorly fitted or top-dose-only effect, or another doubt; inactive means no such curve, though single readings can be large; an effect the other way counts as inactive or inconclusive. Potency means the concentration at half of the fitted maximal effect.

SMILES	TDP1 cell noCPT	TGFb inhibitor	HT1080 IDH1KD tx	HT1080-NT tox	TDP1 cell CPT	HepG2 tox-1	TGFb confirm	HepG2 tox-2	TGFb CCL64 inh	TGFb COP inh
COCCNC(=O)C(c1ccc(Cl)cc1)N(C(=O)Cn1nnc2ccccc21)c1cccnc1 (stereo unspecified)	-14.2%	?	17.7%	19.4%	-11.3%	1.1%	·	·	·	·
CS(=O)(=O)Nc1ccccc1C(=O)Nc1ccccc1Cl	-14.5%	-6.4%	2.3%	4.9%	-4.0%	2.0%	·	·	·	·
CCCNC(=O)Nc1nc(C(N)c2ccc(OC)cc2)cs1 (stereo unspecified)	-21.9%	61.0%	4.2%	24.3%	-21.0%	-49.8%	·	·	·	·
COc1ccc(CCNc2c3ccccc3nc3ccccc23)cc1OC	20.6µM*	15.8µM*	?	20.6µM*	?	-49.1%	14.6µM*	20.6µM*	25.9µM*	-19.0%
OCCCNc1c2ccccc2nc2ccccc12	9.2µM*	4.47µM*	11.6µM*	23.1µM*	11.6µM*	22.9%	13µM*	13µM*	?	25.5%
COc1ccc(CNC(=O)C[C@H]2C[C@H](C(=O)N(C(C)C)C(C)C)[C@@]3(C)c4[nH]c5ccc(Cl)cc5c4CCN3C2=O)cc1OC	18.4µM*	14.1µM*	-24.2%	-18.8%	18.4µM*	-11.9%	8.2µM*	?	?	61.6%
O[C@H]1CN(CC2CCCCC2)[C@@H](c2ccc(Cl)cc2)C[C@@H]1n1cc(C2CC2)nn1	?	10µM*	?	?	?	11.2µM*	23.1µM*	16.4µM*	23.1µM*	50.0%
O=C(NCc1ccncc1)c1ccc2nc(Cc3ccccc3F)oc2c1	?	?	-22.4%	-16.4%	25.9µM*	1.7%	?	-14.5%	15.6%	-17.6%
Cc1ccnc(Nc2nc(-c3ccccc3)cs2)c1	?	10µM*	?	-19.5%	?	-71.2%	-26.0%	-4.4%	0.1%	5.6%
Cc1ccc(S(=O)(=O)N(C)c2ccc(C(=O)Nc3c(C)n(C)n(-c4ccccc4)c3=O)cc2)cc1	-8.5%	1.2%	1.9%	0.0%	-12.4%	-8.8%	·	·	·	·
CC1=[N+](C)N(c2ccccc2)C(=O)C1N=Cc1c(Cl)cccc1Cl (stereo unspecified)	13.0%	-2.0%	8.6%	8.4%	16.2%	3.3%	·	·	·	·
Cc1cc(C)cc(OCC(=O)N(Cc2ccccc2)C2CCS(=O)(=O)C2)c1 (stereo unspecified)	-11.5%	?	0.8%	-18.4%	6.6%	5.3%	·	·	·	·
